Assay [1] relates to Tyrosine-protein kinase ABL1 (Homo sapiens), P00519 [T315I]. The note with it: at 1 µM.
Assay [2] has as its system Tyrosine-protein kinase ABL1 (Homo sapiens), P00519 [Y253F]. The settings on record: at 0.1 µM.
Assay [3] has the same test system. The note with it: at 1 µM.
Assay [4] addresses Tyrosine-protein kinase ABL1 (Homo sapiens) (UniProt P00519). The settings on record: at 0.1 µM.
Assay [5] has the same target. The settings on record: at 1 µM.
In assay [6] the target is ALK tyrosine kinase receptor (Homo sapiens) (UniProt Q9UM73). The settings on record: at 0.1 µM.
Sequence of ALK tyrosine kinase receptor (Homo sapiens) (Q9UM73 19-1620 limits assumed): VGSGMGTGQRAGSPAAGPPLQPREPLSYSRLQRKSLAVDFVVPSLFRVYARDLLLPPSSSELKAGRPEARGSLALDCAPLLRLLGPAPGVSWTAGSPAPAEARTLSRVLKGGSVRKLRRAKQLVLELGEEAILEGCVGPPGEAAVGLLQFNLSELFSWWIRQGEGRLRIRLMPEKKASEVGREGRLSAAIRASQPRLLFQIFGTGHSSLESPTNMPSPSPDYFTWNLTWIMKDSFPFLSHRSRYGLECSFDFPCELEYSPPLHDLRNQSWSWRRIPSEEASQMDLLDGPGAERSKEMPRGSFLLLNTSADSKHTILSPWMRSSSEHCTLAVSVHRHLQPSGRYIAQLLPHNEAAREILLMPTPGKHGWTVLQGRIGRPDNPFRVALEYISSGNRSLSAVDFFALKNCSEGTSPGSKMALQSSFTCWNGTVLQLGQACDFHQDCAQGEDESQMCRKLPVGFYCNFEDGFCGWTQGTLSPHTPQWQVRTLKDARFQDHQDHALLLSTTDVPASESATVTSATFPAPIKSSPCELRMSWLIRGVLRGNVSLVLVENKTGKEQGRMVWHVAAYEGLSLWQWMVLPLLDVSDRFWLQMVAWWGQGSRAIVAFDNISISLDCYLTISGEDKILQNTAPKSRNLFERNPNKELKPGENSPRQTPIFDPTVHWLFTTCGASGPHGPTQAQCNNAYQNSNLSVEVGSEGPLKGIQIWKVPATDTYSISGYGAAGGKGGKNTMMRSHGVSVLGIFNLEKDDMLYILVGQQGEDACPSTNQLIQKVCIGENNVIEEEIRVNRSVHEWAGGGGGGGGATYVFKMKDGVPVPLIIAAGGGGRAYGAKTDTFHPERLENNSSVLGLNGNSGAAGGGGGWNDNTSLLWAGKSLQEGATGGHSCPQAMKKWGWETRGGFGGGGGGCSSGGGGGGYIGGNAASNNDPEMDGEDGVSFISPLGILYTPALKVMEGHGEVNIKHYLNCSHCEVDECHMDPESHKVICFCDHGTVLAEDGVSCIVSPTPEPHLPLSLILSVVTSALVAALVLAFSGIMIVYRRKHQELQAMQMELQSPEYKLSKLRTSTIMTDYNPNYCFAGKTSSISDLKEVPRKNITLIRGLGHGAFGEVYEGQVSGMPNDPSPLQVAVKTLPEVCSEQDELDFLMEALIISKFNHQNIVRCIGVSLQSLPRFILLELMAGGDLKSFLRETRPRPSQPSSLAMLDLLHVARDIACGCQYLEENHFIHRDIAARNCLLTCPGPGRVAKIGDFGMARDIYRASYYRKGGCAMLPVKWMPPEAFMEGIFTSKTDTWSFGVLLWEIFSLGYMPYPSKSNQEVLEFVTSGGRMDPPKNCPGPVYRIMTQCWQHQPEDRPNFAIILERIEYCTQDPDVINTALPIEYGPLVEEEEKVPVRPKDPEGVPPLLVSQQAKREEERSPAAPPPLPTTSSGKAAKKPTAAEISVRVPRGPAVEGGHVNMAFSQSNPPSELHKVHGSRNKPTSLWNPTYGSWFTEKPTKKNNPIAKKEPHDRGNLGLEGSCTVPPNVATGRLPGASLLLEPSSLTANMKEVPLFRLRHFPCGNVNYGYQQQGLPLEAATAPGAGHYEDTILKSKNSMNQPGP
The target is the same in assay [7]. The note with it: at 1 µM.
For assay [8], the target named is Tyrosine-protein kinase ABL2 (Homo sapiens) (UniProt P42684). The settings on record: at 0.1 µM.
The target is the same in assay [9]. The note with it: at 1 µM.
Assay [10] concerns the target Tyrosine-protein kinase receptor UFO (Homo sapiens) (UniProt P30530). The note with it: at 0.1 µM.
For assay [11] the target is unchanged. The settings on record: at 1 µM.
Assay [12] concerns the target Tyrosine-protein kinase Blk (Homo sapiens) (UniProt P51451). The settings on record: at 0.1 µM.
Assay [13] has the same target. The note with it: at 1 µM.
Assay [14] has as its target T1, Cytoplasmic tyrosine-protein kinase BMX (Homo sapiens) (UniProt P51813).
T1 sequence (whole entry): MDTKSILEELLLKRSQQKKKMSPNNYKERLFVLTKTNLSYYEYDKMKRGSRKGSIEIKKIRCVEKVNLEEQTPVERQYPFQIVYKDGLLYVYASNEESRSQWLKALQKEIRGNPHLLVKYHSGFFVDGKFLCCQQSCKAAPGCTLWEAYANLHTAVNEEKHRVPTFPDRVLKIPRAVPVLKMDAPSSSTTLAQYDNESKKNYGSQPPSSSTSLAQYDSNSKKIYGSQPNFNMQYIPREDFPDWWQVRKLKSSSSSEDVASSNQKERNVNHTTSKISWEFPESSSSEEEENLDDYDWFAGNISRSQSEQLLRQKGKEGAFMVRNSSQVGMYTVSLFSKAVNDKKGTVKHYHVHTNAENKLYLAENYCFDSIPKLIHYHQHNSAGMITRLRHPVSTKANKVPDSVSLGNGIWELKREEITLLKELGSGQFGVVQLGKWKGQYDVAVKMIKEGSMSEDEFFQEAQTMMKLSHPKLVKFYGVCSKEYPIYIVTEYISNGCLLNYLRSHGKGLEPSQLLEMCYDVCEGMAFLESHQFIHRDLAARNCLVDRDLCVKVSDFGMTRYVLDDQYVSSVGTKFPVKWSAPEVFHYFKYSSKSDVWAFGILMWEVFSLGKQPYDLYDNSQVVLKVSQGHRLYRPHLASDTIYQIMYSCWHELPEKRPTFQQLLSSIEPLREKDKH
The settings on record: at 0.1 µM.

Assay [15] has as its target T1, Cytoplasmic tyrosine-protein kinase BMX (Homo sapiens). The note with it: at 1 µM.
In assay [16] the target is Protein-tyrosine kinase 6 (Homo sapiens) (UniProt Q13882). The note with it: at 0.1 µM.
Sequence of Protein-tyrosine kinase 6 (Homo sapiens) (Q13882 whole entry, looked up): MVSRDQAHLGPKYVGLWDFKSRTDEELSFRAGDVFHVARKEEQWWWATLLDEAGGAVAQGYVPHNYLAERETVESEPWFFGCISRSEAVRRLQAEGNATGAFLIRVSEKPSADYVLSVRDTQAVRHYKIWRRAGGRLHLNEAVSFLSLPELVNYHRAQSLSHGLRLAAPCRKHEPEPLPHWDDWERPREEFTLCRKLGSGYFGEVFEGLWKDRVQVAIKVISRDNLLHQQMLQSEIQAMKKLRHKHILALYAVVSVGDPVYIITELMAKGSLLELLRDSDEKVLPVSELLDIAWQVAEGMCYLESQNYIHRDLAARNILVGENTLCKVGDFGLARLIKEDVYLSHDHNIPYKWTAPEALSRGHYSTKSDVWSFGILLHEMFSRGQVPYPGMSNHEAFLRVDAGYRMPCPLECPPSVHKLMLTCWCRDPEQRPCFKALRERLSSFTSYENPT
Assay [17] shares this target. The settings on record: at 1 µM.
Assay [18] concerns the target Tyrosine-protein kinase BTK (Homo sapiens) (UniProt Q06187). The note with it: at 0.1 µM.
The target is the same in assay [19]. The settings on record: at 1 µM.
Assay [20] addresses Tyrosine-protein kinase CSK (Homo sapiens) (UniProt P41240). The settings on record: at 0.1 µM.

Sequence of Tyrosine-protein kinase Blk (Homo sapiens) (P51451 2-505 limits assumed): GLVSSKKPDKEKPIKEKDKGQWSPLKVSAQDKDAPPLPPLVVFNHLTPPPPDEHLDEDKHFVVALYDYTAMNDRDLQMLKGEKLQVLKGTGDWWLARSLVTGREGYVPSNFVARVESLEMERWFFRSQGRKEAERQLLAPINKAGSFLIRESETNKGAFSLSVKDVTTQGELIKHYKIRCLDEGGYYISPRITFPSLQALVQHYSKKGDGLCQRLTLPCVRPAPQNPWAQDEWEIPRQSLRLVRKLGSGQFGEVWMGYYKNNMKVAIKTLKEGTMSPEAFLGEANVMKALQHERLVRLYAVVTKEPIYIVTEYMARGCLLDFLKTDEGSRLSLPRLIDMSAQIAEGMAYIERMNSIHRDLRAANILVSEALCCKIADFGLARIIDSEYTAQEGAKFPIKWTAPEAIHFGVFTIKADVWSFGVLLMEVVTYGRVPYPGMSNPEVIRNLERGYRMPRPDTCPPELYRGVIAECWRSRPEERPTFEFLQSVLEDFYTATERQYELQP
Sequence of Tyrosine-protein kinase CSK (Homo sapiens) (P41240 2-450 limits assumed): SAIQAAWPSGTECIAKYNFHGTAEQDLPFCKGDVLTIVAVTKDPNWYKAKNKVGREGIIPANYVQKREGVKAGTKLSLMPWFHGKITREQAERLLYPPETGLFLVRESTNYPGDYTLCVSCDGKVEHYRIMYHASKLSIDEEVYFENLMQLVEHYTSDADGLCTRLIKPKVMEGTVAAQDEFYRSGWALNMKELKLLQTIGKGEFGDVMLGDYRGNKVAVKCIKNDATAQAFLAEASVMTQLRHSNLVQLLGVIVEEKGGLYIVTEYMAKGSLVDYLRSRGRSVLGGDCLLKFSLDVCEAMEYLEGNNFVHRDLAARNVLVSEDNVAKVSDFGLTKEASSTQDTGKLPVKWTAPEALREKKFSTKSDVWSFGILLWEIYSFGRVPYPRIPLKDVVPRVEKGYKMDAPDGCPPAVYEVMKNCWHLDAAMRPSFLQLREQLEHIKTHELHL
Sequence of Tyrosine-protein kinase receptor UFO (Homo sapiens) (P30530 whole entry): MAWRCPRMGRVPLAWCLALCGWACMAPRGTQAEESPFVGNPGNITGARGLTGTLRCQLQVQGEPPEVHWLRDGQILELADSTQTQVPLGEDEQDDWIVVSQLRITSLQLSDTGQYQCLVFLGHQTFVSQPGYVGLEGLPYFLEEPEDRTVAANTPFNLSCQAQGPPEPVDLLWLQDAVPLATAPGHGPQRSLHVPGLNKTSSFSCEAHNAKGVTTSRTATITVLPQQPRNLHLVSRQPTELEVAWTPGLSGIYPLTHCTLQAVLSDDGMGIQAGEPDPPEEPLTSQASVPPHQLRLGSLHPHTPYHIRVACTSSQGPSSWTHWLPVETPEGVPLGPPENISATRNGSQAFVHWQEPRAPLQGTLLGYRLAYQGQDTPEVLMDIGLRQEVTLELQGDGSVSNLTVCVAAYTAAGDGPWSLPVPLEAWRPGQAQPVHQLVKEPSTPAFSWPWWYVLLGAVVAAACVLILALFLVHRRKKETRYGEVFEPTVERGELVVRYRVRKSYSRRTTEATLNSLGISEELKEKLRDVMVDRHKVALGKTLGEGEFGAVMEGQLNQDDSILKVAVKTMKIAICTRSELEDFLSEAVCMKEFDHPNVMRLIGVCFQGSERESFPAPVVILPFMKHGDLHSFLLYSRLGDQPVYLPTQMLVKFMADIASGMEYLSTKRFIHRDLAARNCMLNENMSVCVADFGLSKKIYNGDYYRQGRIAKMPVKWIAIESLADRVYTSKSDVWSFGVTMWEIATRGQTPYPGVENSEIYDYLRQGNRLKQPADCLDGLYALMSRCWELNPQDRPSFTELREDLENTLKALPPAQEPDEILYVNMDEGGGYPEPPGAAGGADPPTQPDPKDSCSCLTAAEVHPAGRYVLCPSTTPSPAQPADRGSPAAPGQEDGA
Sequence of Tyrosine-protein kinase BTK (Homo sapiens) (Q06187 whole entry): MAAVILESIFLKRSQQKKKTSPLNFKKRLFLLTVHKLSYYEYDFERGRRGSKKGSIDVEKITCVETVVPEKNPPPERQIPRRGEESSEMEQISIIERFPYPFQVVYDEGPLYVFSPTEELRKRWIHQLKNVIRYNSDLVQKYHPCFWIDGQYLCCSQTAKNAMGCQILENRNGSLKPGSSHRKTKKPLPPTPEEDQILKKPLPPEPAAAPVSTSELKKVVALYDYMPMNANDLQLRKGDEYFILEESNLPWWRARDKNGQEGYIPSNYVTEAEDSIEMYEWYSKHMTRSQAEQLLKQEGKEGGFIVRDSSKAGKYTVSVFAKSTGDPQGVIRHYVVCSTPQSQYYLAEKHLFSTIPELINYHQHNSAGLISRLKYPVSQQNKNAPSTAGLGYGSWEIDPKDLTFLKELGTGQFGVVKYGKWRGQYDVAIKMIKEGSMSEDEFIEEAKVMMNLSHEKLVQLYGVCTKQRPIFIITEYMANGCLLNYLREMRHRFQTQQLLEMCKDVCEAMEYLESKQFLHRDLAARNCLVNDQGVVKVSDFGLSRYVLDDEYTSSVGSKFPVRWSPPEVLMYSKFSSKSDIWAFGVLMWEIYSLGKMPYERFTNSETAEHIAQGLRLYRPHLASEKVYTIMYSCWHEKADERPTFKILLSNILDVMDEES

The inhibition is the drop in the measured response relative to a control, in per cent. On to `CCN(CC)Cc1ccc(Nc2nccc(-c3cnn4ncccc34)n2)cc1`, for which the inhibition in assay [1] turned out to be 47.4%; in assay [2] it was 8.38%; in assay [3] it was 39.5%; in assay [4] it was 6.1%; in assay [5], 29.5%; in [6] it was 2.57%. For the same compound, the inhibition in assay [7] is 24.4%; in assay [8], 1.47%; in [9], 22.2%; in assay [10], -3.64%; in assay [11], 16.3%; in assay [12] it was -0.3%. Also, the inhibition in [13] was 1.7%; in assay [14], 2.63%; in [15], 10.8%; in assay [16], 3.93%; in assay [17], 15.7%; in assay [18] it was -3.74%. The inhibition in [19] is -0.83%; in assay [20], 1.79%.

As for `Fc1ccc(-c2ncn(C3CCNCC3)c2-c2ccnc(Oc3ccc(F)c(F)c3)n2)cc1`, the inhibition in assay [1] is 1.7%; in assay [2], 1.79%; in [3], 2.98%; in assay [4], -1.26%; in assay [5] it was -1.29%; in [6] it was -1%. For the same compound, the inhibition in [7] was 1.5%; in assay [8], -1.34%; in assay [9] it was 0.3%; in [11], -4.58%; in assay [12], -1.88%; in assay [13], -2.13%. For the same compound, the inhibition in assay [14] is 3.36%; in [15], 3.49%; in [16] it was 2.61%; in assay [17], 5.39%; in [18] it was -4.19%; in assay [19], -4.23%. Besides, the inhibition in assay [20] was found to be 2.54%.

Consider `O=C(Nc1n[nH]c2nc(-c3ccc(O)cc3)c(Br)cc12)C1CC1`, for which the inhibition stood at 87.7% in assay [1]; 22.1% in assay [2]; 67.1% in assay [3]; 22.8% in assay [4]; 72.6% in [5]; 23.9% in [6]. The inhibition is 72.3% in [7]; 7.68% in [8]; 25.7% in assay [9]; -7.6% in assay [10]; -7.01% in assay [11]; 4.29% in [12]. Also, the inhibition in assay [13] is 15.4%; in assay [14], 3.85%; in [15] it was 13.4%; in assay [16] it was 3.18%; in assay [17], 11.1%; in [18], -0.08%. Also, the inhibition in assay [19] was determined as 0.5%; in assay [20] it was 8.35%.

Regarding `NC(=O)c1cc(-c2ccncc2)cc(-c2ccccc2)c1N`, the inhibition stood at 3.04% in assay [1]; 8.23% in assay [2]; 40.8% in [3]; 7.61% in [4]; 40.2% in [5]; 3.8% in [6]. Moreover, the inhibition is 5.19% in assay [7]; 6.19% in assay [8]; 54.2% in assay [9]; -7.51% in assay [10]; -6.8% in [11]; 3.86% in assay [12]. Also, the inhibition in assay [13] was 17.5%; in assay [14], 11.8%; in assay [15], 49.6%; in [16] it was 5.89%; in [17], 36.9%; in [18], 1.6%. Moreover, the inhibition in assay [19] worked out at 11.8%; in assay [20], 5.98%.

Regarding `O=C(Nc1n[nH]c2cc(-c3cc(F)ccc3F)ccc12)C1CC1`, the inhibition in assay [1] was determined as 74%; in [2], 13.8%; in assay [3], 49.6%; in assay [4], 8.06%; in [5], 51.4%; in assay [6], 2.02%. Besides, the inhibition was 4.05% in [7]; 3.87% in assay [8]; 19% in [9]; -7.5% in assay [10]; -2.71% in [11]; 1.38% in assay [12]. In addition, the inhibition was 4.54% in assay [13]; 1.69% in assay [14]; 3.35% in [15]; 1.78% in assay [16]; 2.23% in assay [17]; -1.19% in [18]. Besides, the inhibition was -2.01% in assay [19] and 3.87% in assay [20].

With `O=C(Nc1ccc(Oc2ccc3[nH]c(NC(=O)c4ccccc4)nc3c2)cc1)Nc1cc(C(F)(F)F)ccc1F`, the inhibition amounted to 83% in [1]; 10.8% in [2]; 51.8% in assay [3]; 16.2% in [4]; 62.3% in assay [5]; 3.09% in assay [6]. Further, the inhibition is 6.42% in assay [7]; 25.1% in [8]; 65.9% in assay [9]; -3.01% in [10]; 19.2% in [11]; 2.56% in assay [12]. For the same compound, the inhibition in assay [13] turned out to be 4.59%; in [14], 1.13%; in [15], 2.54%; in assay [16], 3.52%; in assay [17], 8.39%; in [18], 0.7%. Also, the inhibition in [19] stood at 3.03%; in assay [20], 2.64%.

On to `CN(C)c1ccc2c(c1)/C(=C/Nc1ccc(S(N)(=O)=O)cc1)C(=O)N2`, for which the inhibition is 18.4% in assay [1]; 4.7% in [2]; 18.7% in assay [3]; 2.76% in assay [4]; 21.3% in assay [5]; 1.86% in assay [6]. In addition, the inhibition in assay [7] came to 8.32%; in [8] it was 2.83%; in [9], 4.52%; in [10] it was 0.79%; in assay [11], 14.8%; in assay [12], 2.29%. Besides, the inhibition in [13] was 33.2%; in [14] it was -8.96%; in assay [15], 1.7%; in assay [16], 0.1%; in assay [17], 2.14%; in assay [18] it was -1.88%. Besides, the inhibition in assay [19] was -0.24%; in assay [20], 2.3%.

Source of the values: ChEMBL document CHEMBL1961873, “Compounds: GSK PKIS; Assays: Nanosyn kinase panel” (2012).
